# Compound activity: PubChem, several laboratories
# rCAG RNA binder = binders of r(CAG) RNA repeats, primary screen, biochemical, fluorescence | r(CAG) RNA repeat, TO-PRO-1 dye displacement fluorescence | inhibition, % at 3 µM | 370,000 compounds, 1.3% hits;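 active = inhibition above the plate cutoff, the mean of all test compounds on that plate plus 3 SD, cut at about 35% in these data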;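 also: higher means more dye released from RNA so lower well fluorescence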
# Pemphigus Ab inh = inhibitors of pemphigus antibody binding to DSG3, primary screen, biochemical, bead-based, flow cytometry, scFv-GFP | 310,000 compounds, 0.48% hits | Desmoglein-3 (Homo sapiens), P32926 | DSG3-coupled beads, scFv-anti-DSG3-GFP binding; stronger effect = lower value | binding (percent of control), % at 10 µM;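 active = binding more than 3 SD below its plate's average and above zero; inconclusive = below that plate limit but binding exactly zero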
# Target sequence (P32926 whole entry, looked up): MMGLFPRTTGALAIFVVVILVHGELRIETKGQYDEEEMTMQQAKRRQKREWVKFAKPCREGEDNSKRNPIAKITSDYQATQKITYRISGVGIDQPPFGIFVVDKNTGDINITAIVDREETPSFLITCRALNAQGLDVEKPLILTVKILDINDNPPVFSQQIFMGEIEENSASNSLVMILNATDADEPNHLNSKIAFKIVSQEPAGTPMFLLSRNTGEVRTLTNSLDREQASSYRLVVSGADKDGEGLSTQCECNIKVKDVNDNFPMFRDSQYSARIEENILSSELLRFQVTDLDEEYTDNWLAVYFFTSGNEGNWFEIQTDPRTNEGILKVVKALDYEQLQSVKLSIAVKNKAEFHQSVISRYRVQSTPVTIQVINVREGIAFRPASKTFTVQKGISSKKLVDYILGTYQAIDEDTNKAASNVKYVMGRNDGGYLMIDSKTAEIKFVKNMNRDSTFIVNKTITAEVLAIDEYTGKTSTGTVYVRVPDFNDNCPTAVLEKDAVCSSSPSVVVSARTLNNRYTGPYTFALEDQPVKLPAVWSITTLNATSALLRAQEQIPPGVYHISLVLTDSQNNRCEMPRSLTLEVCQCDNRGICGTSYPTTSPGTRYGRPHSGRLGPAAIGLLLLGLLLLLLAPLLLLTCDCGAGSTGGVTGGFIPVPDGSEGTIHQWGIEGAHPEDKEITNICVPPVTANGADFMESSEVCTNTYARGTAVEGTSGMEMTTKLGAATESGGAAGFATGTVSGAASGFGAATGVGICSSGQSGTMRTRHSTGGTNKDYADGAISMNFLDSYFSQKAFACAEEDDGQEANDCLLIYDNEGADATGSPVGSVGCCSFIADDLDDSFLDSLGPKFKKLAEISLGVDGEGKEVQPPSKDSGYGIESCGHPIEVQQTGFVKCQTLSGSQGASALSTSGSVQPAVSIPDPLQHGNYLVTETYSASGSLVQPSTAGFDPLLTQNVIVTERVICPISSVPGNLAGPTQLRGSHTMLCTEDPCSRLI
# NadD block = inhibitors of S. aureus NadD, primary screen, biochemical, colorimetric, uHTS; Nicotinate-nucleotide adenylyltransferase NadD (Staphylococcus aureus N315); AID 602399, 2012; inhibition, % at 20 µM; 360,000 compounds, 0.78% hits; purified NadD enzyme, colorimetric absorbance read-out; in the data active = inhibition above about 26%
# DAGLB inhibitor = DAGLB lipase inhibitors, primary screen, biochemical, fluorescence, HTS; inhibition, % at 5.17 µM; AID 504411, 2011; HEK293T DAGLB membrane lysate, EnzChek fluorogenic substrate; 340,000 compounds, 0.059% hits; Diacylglycerol lipase-beta (Homo sapiens), Q8NCG7; in the data active = inhibition above about 34%
# MsrA act = bovine MsrA enzyme activators, primary screen, biochemical, absorbance, HTS. Methionine sulfoxide reductase A (Bos taurus). purified bovine MsrA, absorbance read-out. activation, % at 10.6 µM. 360,000 compounds, 0.3% hits; in the data active = activation above about 7.5%
# MsrA inhibitor = bovine MsrA enzyme inhibitors, primary screen, biochemical, absorbance, HTS; Methionine sulfoxide reductase A (Bos taurus); purified bovine MsrA, absorbance read-out; inhibition, % at 15.5 µM; 360,000 compounds, 0.75% hits; in the data active = inhibition above about 4.5%
# NadD inh conf = inhibitors of S. aureus NadD, confirmation, biochemical, colorimetric, single concentration | shares compounds with NadD block | purified S. aureus NadD, colorimetric enzyme assay | inhibition, % at 20 µM | 2,000 compounds, 13% hits | AID 624309, 2012; in the data active = inhibition mostly above about 42%, no sharp cut-off; inactive = mostly below about 42%
# A number is an active result; - = inactive; ? = inconclusive; . = not tested or not shown. In the library only some 3.2% were active in any assay of this set; here they are far more common.
SMILES,rCAG RNA binder,Pemphigus Ab inh,NadD block,DAGLB inhibitor,MsrA act,MsrA inhibitor,NadD inh conf
COc1ccccc1-c1cc2nc(-c3ccccc3)cc(N3CCN(C(=O)c4ccoc4)CC3)n2n1,-,-,47,-,-,-,-
Cc1ccc(-c2cc(-c3ccco3)c3c(N)c(C(=O)NN)oc3n2)cc1,-,-,28,-,-,-,-
c1ccc(-c2nc3c([nH]2)CCc2nonc2-3)cc1,-,-,-,-,-,-,.
NC(CSC(c1ccccc1)(c1ccccc1)c1ccc2c(c1)OCO2)C(=O)O (stereo not drawn),-,93,31,-,-,-,-
CCCNC(=O)/C(C#N)=C1\N=C(NC(=O)c2ccco2)c2ccccc21,-,-,-,-,-,-,.
Cc1ccc(NC(=O)CSc2nc3ccc(Nc4nc(N5CCOCC5)nc(N5CCOCC5)n4)cc3s2)cc1,-,-,30,-,-,-,-
CCOc1ccc(C(=O)Nc2cc(-c3nc4ccccc4[nH]3)ccc2Cl)cc1[N+](=O)[O-],-,-,34,-,-,-,-
CCOC(=O)c1cc2c(=O)n3ccccc3nc2n(Cc2ccco2)c1=NC(=O)c1cccc(OC)c1,-,.,45,-,-,-,-
CC1=CC(=O)c2ccccc2C1=O,-,-,-,-,-,-,.
CN(C)S(=O)(=O)c1cccc(-c2nn(-c3ccccc3)cc2/C=C(\C#N)c2nc3ccccc3[nH]2)c1,-,-,37,-,-,-,-
CC(C)(C)C(=O)/C(C#N)=C/c1cccs1,-,.,-,-,-,-,.
COC(=O)[C@]12C[C@H](CC(=O)NCC34CC5CC(CC(C5)C3)C4)C(=O)N(CCc3ccc(OC)c(OC)c3)C1=C[C@H](C(C)(C)C)O[C@@H]2C,-,.,.,.,.,.,.
CCOC(=O)c1cc2c(=O)n3ccccc3nc2n(Cc2ccco2)c1=NC(=O)c1ccc(OC)cc1,-,-,32,-,-,-,-
CCOc1ccc(/C=N/n2c(-c3ccccc3)n[nH]c2=S)cc1,-,-,-,-,-,-,.
COC(=O)C1CN(Cc2cn(Cc3ccccc3)nn2)CCS(=O)(=O)N1Cc1ccc(Cl)cc1 (stereo not drawn),-,.,.,.,.,.,.
Cc1ccc(-c2nc3c4ccccc4ccn3c2Cc2ccccc2C(F)(F)F)cc1,-,.,31,.,-,-,-
COc1ccccc1NC(=O)c1c(Nc2ccccc2F)sc(C(=O)Nc2cccc(Cl)c2)c1N,-,-,43,-,-,-,-
CCN(CC)S(=O)(=O)c1cccc(-c2nnc(SCCOc3ccccc3)o2)c1,-,-,-,-,-,-,.
O=c1[nH]c(Cn2nnc(-c3ccccc3)n2)nc2scc(-c3ccccc3)c12,-,-,30,-,-,-,-
N#CC1=C(N)OC2=C(C(=O)CC(c3ccco3)C2)C1c1ccc(OCc2c(F)cccc2Cl)cc1 (stereo not drawn),-,-,34,-,-,-,-
CC(C)c1ccc(NC(=O)CN(C)C2=NS(=O)(=O)c3ccccc32)cc1,-,-,-,-,-,-,.
COC(=O)[C@]12CCCCC=C1N(Cc1ccc(Cl)cc1Cl)C(=O)[C@H](CC(=O)N1CCN(C(=O)c3ccco3)CC1)C2,-,.,-,.,-,-,.
Cc1ccc(C)c(N2CCN(C(=O)c3ccc4nc(-c5ccco5)c(-c5ccco5)nc4c3)CC2)c1,-,69,64,-,-,-,-
N#Cc1c(-c2ccccc2)c(-c2ccccc2)nn(CC(=O)NNC(=O)Nc2ccc(Cl)c(Cl)c2)c1=O,-,-,51,-,-,-,-
COc1ccc2oc(-c3ccco3)cc(=O)c2c1,-,-,-,-,-,-,.
SMILES,rCAG RNA binder,Pemphigus Ab inh,NadD block,DAGLB inhibitor,MsrA act,MsrA inhibitor,NadD inh conf
COc1cc(Cl)ccc1OC1(C)CCN(Cc2cccc(OC)c2OC)C1 (stereo not drawn),-,.,-,.,-,-,.
N#C/C(=C\c1cn(-c2ccccc2)nc1-c1cc2ccccc2o1)c1nc2ccccc2[nH]1,-,-,29,-,-,-,-
C=CCOc1ccc(C2/C(=C(/O)c3ccc4c(c3)CC(C)O4)C(=O)C(=O)N2CCCN2CCOCC2)cc1 (stereo not drawn),-,-,29,-,-,-,-
CCOC(=O)CC[C@H]1CC[C@]2(CCCN(C3CCCCC3)C2)O1,-,.,.,.,.,.,.
CCN(CC)c1ccc(NC(=O)Cn2c(C(C)NC(=O)c3ccc(C)cc3)nc3ccccc32)cc1 (stereo not drawn),-,-,34,-,-,-,-
COc1ccc(NC(=O)C2(C)CCN2C(=O)Cc2ccc(Cl)cc2Cl)cc1OC (stereo not drawn),-,.,-,.,-,-,.
CCCN1CCS(=O)(=O)N(Cc2cn(Cc3ccccc3)nn2)C(C(=O)OC)C1 (stereo not drawn),-,.,.,.,.,.,.
COCCNc1nc(-c2ccc(OC)cc2C)c2sc(-c3ccccc3)cc2n1,-,.,-,.,-,-,.
COc1ccc(C2c3sc(=O)[nH]c3SC3C4CCC(C4)C23)cc1OC (stereo not drawn),-,-,-,-,-,-,.
CC(C)Cn1c(SCC(N)=O)nnc1-c1cccc(S(=O)(=O)N2CCOCC2)c1,-,-,-,-,-,-,.
Cc1c2ccccc2cc[n+]1CCCS(=O)(=O)[O-],-,-,-,-,-,-,.
O=C(NCc1ccccc1)[C@H]1CCCN1C(=O)[C@H]1CCCN1C(=O)c1ccc(F)c(C(F)(F)F)c1,-,.,.,.,.,-,.
N=c1c2c(-c3ccccc3)c(-c3ccccc3)n(Cc3ccccc3)c2ncn1C1CCOCC1,-,.,.,.,.,.,.
O=C1C2C3C=CC(CNS(=O)(=O)c4ccccc4)(O3)C2C(=O)N1c1ccc(Cl)cc1 (stereo not drawn),-,-,-,-,-,-,.
CC1(C)Cc2c(C#N)c(N3CCN(C(=O)c4ccccc4)CC3)nc(-c3ccco3)c2CS1,-,.,43,-,-,-,-
CC(CCC(=O)NN)C1CCC2C3CCC4CC(O)CCC4(C)C3CCC12C (stereo not drawn),-,-,38,-,-,-,-
Nc1nc(=S)[nH]c2c1C1(CCCCC1)Cc1ccccc1-2,-,-,35,-,-,-,-
C=C(C)[C@@H]1CCC2(C(=O)O)CC[C@]3(C)[C@H](CC[C@@H]4[C@@]5(C)CCC(=O)C(C)(C)[C@@H]5CC[C@]43C)[C@@H]12 (stereo partly drawn),-,-,48,-,-,-,-
